Screen size: about 360,000 compounds; about 3,700 (1%) were called active. About 2% were inconclusive and are not listed.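 How the source made its calls: active means normalized GFP-positive differentiation at or above the plate's own cutoff, the solvent-only control mean plus 3 SD; inconclusive means no clear call, values can overlap the other calls; inactive means the rest.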 Shown is part of a subset that was picked to be rich in actives.

A short description of this assay: induction of myeloid progenitor differentiation, primary screen, cell-based, flow cytometry, MLPCN library (AID 624256).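 On GFP+ MAC1+ double positive: cells exposed to compound for four days before flow analysis.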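 On normalized GFP-positive differentiation: cells exposed to compound for four days before flow analysis; 0% = DMSO wells and 100% = fulvestrant positive control at 5 µM.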 Particulars: ER-HoxA9 myeloid progenitors, lysozyme-GFP differentiation, at 10 µM; GFP+ MAC1+ double positive: measured here: differentiation confirmed by MAC1 staining, stronger effect = higher value; normalized GFP-positive differentiation: stronger effect = higher value. Background: In flow cytometry, cells or beads pass a laser one at a time.
Take `Cc1ccc(-n2nc3cc(C)c(NC(=O)c4cccnc4)cc3n2)cc1`: the GFP+ MAC1+ double positive was determined as 5.5% and the normalized GFP-positive differentiation is 15.8% (active).
`CCCNC(=O)c1cc2c(c(-c3cccc(-c4ccc(C#N)cc4)c3)n1)[C@@H](CCO)N(C(=O)CC)C2`: the GFP+ MAC1+ double positive worked out at 0.7% and the result was inactive.
For `Cc1ccccc1S(=O)(=O)N1[C@@H](c2cccc(Cl)c2)C(C(=O)OC(C)(C)C)=CC[C@H]1c1ccc(Cl)cc1` the same measures were 0.4% and “inactive”.
For `CN(Cc1cn(Cc2ccc(C(F)(F)F)cc2)nn1)C1CN(Cc2cn(Cc3ccc(C(F)(F)F)cc3)nn2)S(=O)(=O)C1` (stereo not drawn) the same measures were 1.6% and “inactive”.
In the case of `NC(Cc1ccc(F)cc1)c1csc(Nc2nncc3ccccc23)n1` (stereo not drawn), the GFP+ MAC1+ double positive came out at 0.8% and the result was inactive.
Consider `CC(=O)C1=C(C)NC(C)=C(C(C)=O)C1c1cn(-c2ccccc2)nc1-c1cccs1`, for which the GFP+ MAC1+ double positive amounted to 0.7% and the outcome was inactive.
As to `OC(c1ccccc1)c1nc(-c2cnc3ccccc3c2)cs1` (stereo not drawn), the GFP+ MAC1+ double positive came to 0.6% and the compound was classed as inactive.
As to `O=C(Nc1ccc2sc3ccccc3c(=O)c2c1)c1ccccc1Cl`, the GFP+ MAC1+ double positive amounted to 0.3% and the normalized GFP-positive differentiation was 12.5% (active).
In the case of `Nc1ncnc2c1ncn2[C@@H]1O[C@H](C(=O)N2CCCN(Cc3ccccc3F)CC2)[C@@H](O)[C@H]1O`, the GFP+ MAC1+ double positive is 1.3% and the result was inactive.
In the same order, the values of `CSCCC(C(=O)NC(C)(C)C)n1c(-c2ccccc2)nc2ccccc21` (stereo not drawn) are 4% and “inactive”.
For `Cc1cc2nc(C)n(CCCNC(=O)Nc3ccccc3)c2cc1C`, the GFP+ MAC1+ double positive came to 1.2% and the normalized GFP-positive differentiation was 33% (active).
Turning to `CC1(C(=O)NCc2ccccc2)CN(S(C)(=O)=O)CC(=O)N1CC(F)(F)F` (stereo not drawn), the GFP+ MAC1+ double positive was found to be 1.4% and the outcome was inactive.
Take `COc1ccc(CNC(=O)[C@H](Cc2c[nH]c3ccccc23)NC(C)=O)cc1OC`: the GFP+ MAC1+ double positive is 0.3% and the compound was called inactive.
On to `Cc1ccc(C)c(S(=O)(=O)N2CCN(c3ncnc4sccc34)CC2)c1`, for which the GFP+ MAC1+ double positive was 2.8% and the normalized GFP-positive differentiation is 41.1% (active).
Consider `Oc1cccc2cc(-c3ccncc3)cnc12`, for which the GFP+ MAC1+ double positive stood at 0.7% and the compound was classed as inactive.
For `CCSc1nc(-c2ccc(OC)cc2)cc(-c2ccc(OC)cc2)c1C#N` the same measures were 7.7% and “inactive”.
Turning to `Cc1[nH]c2ccccc2c1C(=O)c1cc([C@H](NC(=O)OC(C)(C)C)C(C)C)sc1N`, the GFP+ MAC1+ double positive turned out to be 1% and the outcome was inactive.
As to `O=C(Cn1cc(-c2nnnn2-c2ccc(Cl)cc2)c(=O)c2ccccc21)c1ccccc1`, the GFP+ MAC1+ double positive came to 7.2% and the normalized GFP-positive differentiation is 37.5% (active).
`Cc1nc(Nc2ccccc2F)c2nnn(Cc3ccccc3Cl)c2n1`: the GFP+ MAC1+ double positive worked out at 0.5% and the compound was classed as inactive.
For `O=C(Cc1ccc(Cl)cc1)c1ccccc1` the same measures were 0.7% and “inactive”.
For `COC(=O)[C@@]12C[C@@H](CC(=O)NCCCCc3ccccc3)C(=O)N(CCc3ccc(OC)c(OC)c3)C1=CCC(C)(C)C2` the same measures were 1.6% and “inactive”.
Regarding `COc1cc(-c2n[nH]c(=S)n2Cc2ccccc2)cc(OC)c1OC`, the GFP+ MAC1+ double positive came out at 22.5% and the normalized GFP-positive differentiation is 297% (active).
For `CC(CNC(=O)c1ccc(Br)o1)NC(=O)c1ccc(Br)o1` (stereo not drawn), the GFP+ MAC1+ double positive stood at 4.1% and the result was inactive.
For `COc1ccc(-c2ccc(C(=O)NCCN3CCOCC3)c3occc23)c(C)c1` the same measures were 1% and “inactive”.
For `CCc1nc2c(OCCOc3ccccc3)cccn2c1N(C)C(=O)c1ccc(OC)cc1` the same measures were 0.8% and “inactive”.
In the same order, the values of `CCC(CC)C(C(=O)NC1CCCC1)N1CCN(c2cc(C)nc3ccccc23)CC1` (stereo not drawn) are 1.2% and “inactive”.
`CCc1nc2c(OCc3ccccc3)cccn2c1N(C)C(=O)c1ccco1`: the GFP+ MAC1+ double positive came out at 1.6% and the call was inactive.
With `O=S1(=O)CC(N2CCN(CCO)CC2)CN1C1CCCC1` (stereo not drawn), the GFP+ MAC1+ double positive came to 1% and the call was inactive.
In the case of `CCCc1nc2ccccc2n1C(C)C(=O)NC(C)(C)C` (stereo not drawn), the GFP+ MAC1+ double positive is 3.7% and the result was inactive.
With `C[C@@H]1CN([C@@H](C)CO)C(=O)c2cc(NC(=O)C3CC3)ccc2O[C@H]1CN(C)C`, the GFP+ MAC1+ double positive is 1.9% and the compound was called inactive.
Consider `CCc1noc(C)c1C(=O)N1CCCC(N2CCN(c3ccc(F)cc3)CC2)C1` (stereo not drawn), for which the GFP+ MAC1+ double positive is 5.3% and the normalized GFP-positive differentiation is 46.7% (active).
Take `CSc1ncccc1C(=O)NC1CCCCCC1`: the GFP+ MAC1+ double positive stood at 4.7% and the normalized GFP-positive differentiation was 171% (active).
With `O=C(NCc1ccc(F)cc1F)[C@@H]1CCCN1C(=O)[C@@H]1CCCN1C(=O)c1cccc(Cl)c1`, the GFP+ MAC1+ double positive came to 0.5% and the compound was classed as inactive.
In the same order, the values of `CC1(C)OC(=O)C2=C(C[C@@H](C3CC3)O[C@H]2c2ccc(Cl)cc2)O1` are 1.4% and “inactive”.
In the same order, the values of `COC(=O)[C@]12CCCCC=C1N(Cc1cccc3ccccc13)C(=O)[C@H](CC(=O)N1CCOCC1)C2` are 0.7% and “inactive”.
For `Nc1cc(=O)n(Cc2ccccc2)c(=O)n1Cc1ccccc1` the same measures were 1.4% and “inactive”.
In the case of `O=C(COC(=O)Cn1cnc2ccccc2c1=O)NCc1ccccc1Cl`, the GFP+ MAC1+ double positive is 0.9% and the compound was called inactive.
On to `O=C1c2ccccc2-c2ncnc3c(N4CCOCC4)cc(N4CCOCC4)c1c23`, for which the GFP+ MAC1+ double positive came to 4.8% and the normalized GFP-positive differentiation is 41.7% (active).
As for `COc1ccccc1Cc1c(-c2ccc(Cl)cc2)nc2c3ccccc3ccn12`, the GFP+ MAC1+ double positive amounted to 0.5% and the result was inactive.
For the compound `CCOc1ccc(-n2c(SCC(=O)Nc3cc(C(=O)O)ccc3Cl)nc3ccccc3c2=O)cc1`, the GFP+ MAC1+ double positive turned out to be 1.1% and the compound was called inactive.
As to `CCOC(=O)C(C(=O)OCC)C(C#N)c1ccccc1` (stereo not drawn), the GFP+ MAC1+ double positive stood at 3.3% and the normalized GFP-positive differentiation was 9.91% (active).
On to `N#CC1=C(N)Oc2cc(N)ccc2C1c1ccccc1` (stereo not drawn), for which the GFP+ MAC1+ double positive was 0.2% and the result was inactive.
For `Cn1c(Nc2ccc(F)cc2)nc2cc(-c3ccsc3)sc2c1=O` the same measures were 0.7% and “inactive”.
In the same order, the values of `CC(OC(=O)c1ccc(Cl)cc1O)C(=O)NCCC1=CCCCC1` (stereo not drawn) are 0.3% and “inactive”.
For `COC(=O)Cc1ccc(OC2(C)CCN(Cc3ccc4c(c3)OCCO4)C2)cc1` (stereo not drawn) the same measures were 2.5% and “inactive”.
Take `O=c1c(-c2ccc(Cl)cc2)[n+]([O-])c2ccccc2n1OCc1nc2ccccc2[nH]1`: the GFP+ MAC1+ double positive was found to be 0.7% and the result was inactive.
`CCOC(=O)CSc1nnc(CNC(=O)c2cccs2)n1-c1ccccc1`: the GFP+ MAC1+ double positive turned out to be 1.4% and the compound was called inactive.
As for `COc1cccc(CNC(=O)[C@@H]2CCCN2C(=O)[C@@H]2CCCN2C(=O)c2ccccc2)c1`, the GFP+ MAC1+ double positive worked out at 0.5% and the outcome was inactive.
On to `Cc1ccc(C(NC(=O)C2CCN(CCOc3ccc(Cl)cc3Cl)CC2)c2ccccn2)cc1` (stereo not drawn), for which the GFP+ MAC1+ double positive was found to be 1.4% and the result was inactive.
For `COc1ccc(Cn2c(=O)oc3ccccc32)cc1` the same measures were 0.5% and “inactive”.
For `N#Cc1c(C(F)(F)F)cc(-c2ccccc2)nc1SCC(=O)N1CCOCC1` the same measures were 1.4% and “inactive”.
Regarding `CCN(CC)S(=O)(=O)c1ccc(N2CCCC2)c(NC(=O)c2ccc([N+](=O)[O-])o2)c1`, the GFP+ MAC1+ double positive was 5.1% and the normalized GFP-positive differentiation is 56% (active).
As to `O=C1CCNCCN1[C@H](CO)Cc1ccccc1`, the GFP+ MAC1+ double positive is 1.1% and the compound was called inactive.
As to `COc1cc(/C=C2/C(=O)NN(c3ccc(F)cc3)C2=O)cc([N+](=O)[O-])c1O`, the GFP+ MAC1+ double positive turned out to be 0.5% and the compound was called inactive.
